Active and inactive are the calls of the source. Unless noted, how the calls were made is not given here.
Legend:
[1] = HepG2 liver cancer cell viability effects, profiling panel, resazurin fluorescence, 24 h, PK04 Diversity Set (AID 1172); conditions: higher = more signal; further: test concentration not given here
[2] = basal S. cerevisiae growth modulation, no modifier, primary screen, OD600, strain BY4716, 24 h, basal condition (AID 1173); conditions: OD600, 24 h, higher = more signal, called active from +8 up or from −8 down
[3] = MM1S myeloma cell viability, profiling panel, resazurin fluorescence, basal, 24 h, PK04 Diversity Set (AID 1174); conditions: higher = more signal, called active from +8 up or from −8 down;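 further: MM1S multiple myeloma cell line; test concentration not given here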
[4] = molecular target: Dihydroorotate dehydrogenase (quinone), mitochondrial (Plasmodium falciparum (isolate 3D7)) (UniProt Q08210); test: PfDHODH enzyme inhibitors, primary screen, biochemical, C-terminal His tag, absorbance 600 nm (AID 1175); conditions: DCIP absorbance 600 nm, higher = more signal, called active from +8 up or from −8 down;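 further: recombinant parasite enzyme with a five histidine tag at its C terminus; test concentration not given here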
Chain of Dihydroorotate dehydrogenase (quinone), mitochondrial (Plasmodium falciparum (isolate 3D7)) (Q08210 whole entry, looked up): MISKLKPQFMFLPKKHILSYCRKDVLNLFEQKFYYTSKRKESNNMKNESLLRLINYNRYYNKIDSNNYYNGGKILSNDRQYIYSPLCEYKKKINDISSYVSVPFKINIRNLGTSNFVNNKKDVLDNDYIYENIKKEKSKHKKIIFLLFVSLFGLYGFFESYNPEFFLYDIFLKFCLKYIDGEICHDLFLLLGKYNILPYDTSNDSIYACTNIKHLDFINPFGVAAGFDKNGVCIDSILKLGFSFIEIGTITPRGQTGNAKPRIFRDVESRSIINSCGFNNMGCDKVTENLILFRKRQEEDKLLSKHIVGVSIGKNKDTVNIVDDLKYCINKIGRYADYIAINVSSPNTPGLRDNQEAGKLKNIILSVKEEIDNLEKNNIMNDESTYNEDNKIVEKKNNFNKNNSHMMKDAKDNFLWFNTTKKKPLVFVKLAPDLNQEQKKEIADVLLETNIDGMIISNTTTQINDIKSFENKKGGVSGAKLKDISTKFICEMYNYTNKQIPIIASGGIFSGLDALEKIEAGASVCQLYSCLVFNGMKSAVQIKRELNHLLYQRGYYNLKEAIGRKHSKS

[5] = P. aeruginosa biofilm formation inhibitors, primary screen, strain PAO1, LB-PBS medium, absorbance 600 nm (AID 1176); further: test concentration not given here; conditions: P. aeruginosa PAO1 growth/biofilm, A600, 12 h; higher = more signal
[6] = S. cerevisiae RM11-1a growth modifiers, primary screen, strain RM11-1a, OD600, basal, 24 h (AID 1177); conditions: OD600, 24 h, higher = more signal, called active from +8 up or from −8 down;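 further: cultures grown under basal conditions with no added stressor; test concentration not given here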
[7] = E. coli acrAB mutant growth effects, primary screen, E. coli filamentation inducers, strain DRC39, OD650, 24 h (AID 1178); conditions: higher = more signal, called active from +8 up or from −8 down;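 further: growth measured as culture turbidity by optical density at 650 nm; test concentration not given here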
[8] = E. coli acrAB mutant growth effects, primary screen, E. coli filamentation inducers, strain DRC39, OD650, 48 h (AID 1179);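 further: screen aims at cell division blockers that make cells filament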; conditions: E. coli DRC39 delta-acrAB growth, higher = more signal, called active from +8 up or from −8 down
[9] = RPMI8226 myeloma cell viability, profiling panel, resazurin fluorescence, basal, 24 h, PK04 Diversity Set (AID 1180); conditions: higher = more signal;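 further: RPMI8826 multiple myeloma cell line at 5000 cells per well; test concentration not given here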
[10] = molecular target: E3 ubiquitin-protein ligase XIAP (Homo sapiens) (UniProt P98170); test: XIAP binders, primary screen, biophysical, small-molecule microarray, fluorescence 635 nm (AID 1181); conditions: small-molecule microarray binding, higher = more signal;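 further: score merges 667 nm emission and signal to noise over triplicate slides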
Chain of E3 ubiquitin-protein ligase XIAP (Homo sapiens) (P98170 whole entry, looked up): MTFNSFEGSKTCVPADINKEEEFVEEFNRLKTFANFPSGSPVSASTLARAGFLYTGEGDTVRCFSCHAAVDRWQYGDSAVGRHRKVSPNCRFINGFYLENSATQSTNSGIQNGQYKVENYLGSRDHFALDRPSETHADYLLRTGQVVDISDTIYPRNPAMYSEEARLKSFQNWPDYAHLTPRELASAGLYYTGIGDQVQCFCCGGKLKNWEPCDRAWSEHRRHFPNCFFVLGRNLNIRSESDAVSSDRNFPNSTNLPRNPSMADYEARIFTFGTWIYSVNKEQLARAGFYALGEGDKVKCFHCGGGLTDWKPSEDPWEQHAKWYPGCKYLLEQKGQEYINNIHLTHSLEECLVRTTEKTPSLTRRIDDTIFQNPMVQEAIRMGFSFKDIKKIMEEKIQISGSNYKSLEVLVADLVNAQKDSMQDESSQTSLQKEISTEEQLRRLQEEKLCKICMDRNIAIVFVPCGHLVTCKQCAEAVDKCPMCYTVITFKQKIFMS

| Compound | z-score [1] | z-score [2] | z-score [3] | composite z-score [4] | z-score [5] | z-score [6] | z-score [7] | z-score [8] | z-score [9] | composite z-score [10] |
| --- | --- | --- | --- | --- | --- | --- | --- | --- | --- | --- |
| COc1cccc(C[C@H]2C[C@@H](CO[Si](C(C)C)(C(C)C)C(C)C)N3C(=O)[C@@]4(C(C)=O)O[C@@]23[C@@H]2C(=O)N(C)C(=O)[C@@H]24)c1 | 0.65 | 0.294 (inactive) | -0.494 (inactive) | 0.0539 (inactive) | 0.82 (inactive) | 0.993 (inactive) | -0.493 (inactive) | -0.638 (inactive) | -0.334 | 0.0082 |
| C=C(CCCC)C(=O)CC[C@H](OC(C)=O)c1ccccc1OCCO | -1.32 | -2.49 (inactive) | -2.2 (inactive) | -0.573 (inactive) | -1.24 (inactive) | 0.0549 (inactive) | -1.17 (inactive) | -1.1 (inactive) | -2.13 | -0.0696 |
| COc1ccc(NN2C(C(O)c3ccc(OC)cc3)C=CC3C(=O)N(C4CCCCC4)C(=O)C32)cc1 (stereo not given) | 1.52 | -0.365 (inactive) | 0.363 (inactive) | -0.809 (inactive) | 1.05 (inactive) | 0.107 (inactive) | -0.447 (inactive) | 0.703 (inactive) | 0.346 | 0.229 |
| CC(C)C(=C=CC[C@@H](O)c1cccc(OCCO)c1)CCO | 0.545 | -1.15 (inactive) | 0.265 (inactive) | -1.1 (inactive) | 0.2 (inactive) | 0.0632 (inactive) | 0.546 (inactive) | 0.423 (inactive) | 0.336 | -0.127 |
| COc1cc2c(cc1O)C(c1ccc(CN3CCCC3)cc1)N(Cc1cccc(OC(F)(F)F)c1)CC2 (stereo not given) | -2.98 | -16.5 (active) | -9.24 (active) | 0.364 (inactive) | -0.103 (inactive) | -1.66 (inactive) | -4.72 (inactive) | -3.03 (inactive) | -6.78 | 0.0673 |
| CN(C)CCCC[C@@H]1NC(=O)[C@@H]2C[C@H](C(=O)NCc3ccc(F)cc3)[C@H](c3ccc(O)cc3)N2C1=O | -0.188 | 0.444 (inactive) | -0.0976 (inactive) | -1.14 (inactive) | 0.559 (inactive) | -0.605 (inactive) | 0.012 (inactive) | 0.0344 (inactive) | -0.0587 | -0.0448 |
| [N-]=[N+]=Nc1ccccc1[C@@H]1OC(c2ccc(OCCCO)cc2)=N[C@]1(Cc1ccccc1)C(N)=O | 1.2 | -0.821 (inactive) | -0.622 (inactive) | 0.474 (inactive) | -0.0558 (inactive) | 1.19 (inactive) | 0.673 (inactive) | 0.481 (inactive) | -0.589 | 0.0838 |
| CC(C)N1CC=CC23O[C@@H]4C=CCCOC(=O)C4[C@H]2C(=O)N(CCCCCO)[C@@H]3C1=O (stereo not given in full) | 0.613 | 0.848 (inactive) | 0.988 (inactive) | -0.727 (inactive) | 0.0126 (inactive) | 0.581 (inactive) | 1.01 (inactive) | 0.798 (inactive) | 1.42 | 0.0684 |
| C#CCN([C@H](/C=C/C1CC1)[C@@H](O)Cc1ccccc1)[C@@H](Cc1ccccc1)C(=O)OC | 1.82 | 0.0363 (inactive) | 1.59 (inactive) | 0.373 (inactive) | -0.319 (inactive) | 0.97 (inactive) | 1.07 (inactive) | 0.968 (inactive) | 0.737 | 0.271 |
| CC(=O)NCCCC[C@@H]1NC(=O)[C@@H]2C[C@H](C(=O)NCCCCCC[N+](C)(C)C)[C@H](c3ccc(O)cc3)N2C1=O | -0.793 | 0.857 (inactive) | -0.471 (inactive) | -1.24 (inactive) | -0.807 (inactive) | 0.0885 (inactive) | -0.241 (inactive) | -0.229 (inactive) | -0.854 | 0.123 |
| C=CCC(OC(C)=O)[C@@H]1[C@@H](N(Cc2cccc3ccccc23)C(=O)c2cccc3ccccc23)c2cc(OCCCO)ccc2N1C(=O)Cc1ccc2ccccc2c1 (stereo not given in full) | 0.414 | -0.599 (inactive) | -0.41 (inactive) | -0.373 (inactive) | -0.723 (inactive) | -0.0264 (inactive) | 0.632 (inactive) | 0.334 (inactive) | -0.0924 | 0.452 |
| CN1C(=O)[C@]2(CCC(=O)OC(C)(C)C)N=C(c3ccc(OCCCO)cc3)O[C@@H]2c2ccccc21 | 0.476 | 0.997 (inactive) | -1.67 (inactive) | 0.42 (inactive) | -0.441 (inactive) | 1.09 (inactive) | 1.01 (inactive) | 0.679 (inactive) | -1.56 | 0.312 |
| CCOC(=O)C1=C[C@@H](C(C)(C)C)N(S(=O)(=O)c2ccc(C)cc2)[C@H]1c1ccccc1Cl | -0.421 | 1.51 (inactive) | -0.763 (inactive) | 0.0477 (inactive) | 0.188 (inactive) | 1.73 (inactive) | -0.544 (inactive) | -0.468 (inactive) | -1.74 | 0.227 |
| COCCOC(=O)N1C(=O)[C@@]2(c3cc(C#CC4(O)CCCCCC4)ccc31)[C@H](c1ccc(OCCO)cc1)N1[C@H](c3ccccc3)[C@H](c3ccccc3)OC(=O)[C@H]1[C@@H]2C(=O)N1CCCCCCC1 | -0.768 | 0.973 (inactive) | -0.418 (inactive) | 0.0448 (inactive) | 1.16 (inactive) | 2.11 (inactive) | -2.2 (inactive) | -1.8 (inactive) | 0.0982 | -0.151 |
| CCCC=C(CCC)[C@@H](NC(=O)c1ccccc1)c1ccc(C(=O)OC)cc1 | 0.295 | -0.366 (inactive) | 0.286 (inactive) | -5.83 (inactive) | 2.23 (inactive) | -0.363 (inactive) | -0.634 (inactive) | -0.078 (inactive) | -0.0265 | 0.209 |
| C=CCC(OC(C)=O)[C@@H]1[C@@H](N(Cc2ccc(-c3cccc(C(F)(F)F)c3)o2)C(=O)Cc2ccc(OC)cc2)c2cc(OCCCO)ccc2N1C(=O)c1ccc2ccccc2n1 (stereo not given in full) | -0.777 | -0.791 (inactive) | 0.271 (inactive) | -0.0941 (inactive) | -0.817 (inactive) | -0.188 (inactive) | -0.267 (inactive) | -0.446 (inactive) | 0.0494 | 0.36 |
| O=C1OCCC=C[C@H]2OC34C=CCN(c5ccc(Cl)cc5)C(=O)[C@H]3N(CCO)C(=O)[C@@H]4C12 (stereo not given in full) | 0.545 | 0.204 (inactive) | 0.221 (inactive) | -1.45 (inactive) | -0.317 (inactive) | 0.132 (inactive) | -0.947 (inactive) | -1.04 (inactive) | -0.202 | -0.31 |
| CN(C)CCCCNC(=O)[C@H]1C[C@H]2C(=O)N[C@@H](Cc3ccccc3)C(=O)N2[C@H]1c1cccc(OCCO)c1 | 1.36 | -0.456 (inactive) | 1.38 (inactive) | 0.65 (inactive) | -0.254 (inactive) | -0.372 (inactive) | 0.553 (inactive) | 0.862 (inactive) | 1.06 | 0.0512 |
| CCCC=C(CCC)[C@@H](NC(=O)c1ccco1)c1ccc(C(=O)OC)cc1 | 3.5 | 1.39 (inactive) | 1.12 (inactive) | -0.0216 (inactive) | -0.387 (inactive) | 1.67 (inactive) | -0.422 (inactive) | -0.245 (inactive) | -2.8 | 0.251 |

From PubChem BioAssay
